PfHsp40 rescue – rescue of PfHsp40-mediated yeast toxicity; S. cerevisiae expressing PfHsp40, growth rescue, ATP luminescence; growth rescue, % at 12.5 µM; actives 0.68% (n = 340,000); AID 504582; in the data active means growth rescue above about 28%, passing the limit was not always enough;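 further: yeast W303a lacking pdr1 and pdr3 grown in galactose medium; growth measured after three days at 30 °C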
PrP UTR inh – inhibition of PrP 5' UTR reporter expression; cell-based PrP 5' UTR mRNA reporter, plate reader; inhibition, % (no concentration beside the values); actives 0.35% (n = 340,000); in the data active means inhibition above about 52%
Mtb BioA inh – blocks M. tuberculosis BioA enzyme activity. inhibition, % at 9.99 µM. actives 0.096% (n = 360,000). purified M. tuberculosis BioA enzyme, plate reader; in the data active means inhibition above about 40%
TcdB inh – inhibitors of Clostridioides difficile toxin B glycohydrolase | P18177 | TcdB glycohydrolase enzymatic assay, plate reader | inhibition, % at 9.99 µM | actives 0.24% (n = 350,000) | AID 652162; in the data active means inhibition above about 10%
FadD28 FP inh – blocks FadD28 binding to the bisubstrate probe; fluorescence polarization; inhibition, % at 12.5 µM; actives 0.22% (n = 360,000); AID 588549; in the data active means inhibition above about 8.5%, passing the limit was not always enough
Each line names hits and unclear results; the compound was inactive in the other large screens. Sampled rows, rich in hits. Any-hit rate of the full collection: about 1.1%.

CN(C)CCCNC(=O)C[C@H]1CC[C@H]2[C@H](COc3ccc(NC(=O)c4ccccc4F)cc3C(=O)N2C)O1	none (no result: PfHsp40 rescue, PrP UTR inh, FadD28 FP inh)
O=C(CSc1nc2c(c(=O)n1-c1ccc(Cl)cc1)SCC2)N1CCCC1	none (no result: TcdB inh)
O=C(CCn1cnc2ccccc21)N/N=C/c1ccc(O)cc1	TcdB inh 14
c1ccc(-c2ccc(OCCCn3cncn3)cc2)cc1	PfHsp40 rescue 269.2 (no result: TcdB inh)
CC1(C)CCC[C@]2(C)[C@H]3Cc4cc(O)ccc4O[C@]3(C)CC[C@@H]12	PfHsp40 rescue 92.6
N#Cc1ccccc1NC(=O)c1cc(=O)c2ccccc2o1	FadD28 FP inh 12 (no result: Mtb BioA inh)
Cc1ccc(S(=O)(=O)N(C)C[C@H]2OCCCC[C@H](C)Oc3ccc(NS(=O)(=O)c4ccc(F)cc4)cc3C(=O)N([C@H](C)CO)C[C@@H]2C)cc1	none (no result: PfHsp40 rescue, PrP UTR inh, FadD28 FP inh)
O=C(O)COc1ccccc1C=NNc1ccc([N+](=O)[O-])cc1S(=O)(=O)Nc1ccc(Cl)cc1	FadD28 FP inh 16.5
Cc1noc(C)c1S(=O)(=O)Nc1ccc2c(c1)C(=O)N([C@@H](C)CO)C[C@@H](C)[C@H](CN(C)C(=O)Nc1ccc3c(c1)OCO3)OCCCC[C@@H](C)O2	none (no result: PfHsp40 rescue, PrP UTR inh, FadD28 FP inh)
CC(=O)N1CCN(c2ccc(S(C)(=O)=O)cc2[N+](=O)[O-])CC1	TcdB inh 10.9
Cc1ccc(NC(=O)CN2C(=O)S/C(=C/c3ccc(-c4cc(C(=O)O)ccc4C)o3)C2=O)cc1C	FadD28 FP inh 14.4 (no result: TcdB inh)
C[C@H]1C[C@H]2[C@@H]3CCC4=CC(=O)C=C[C@]4(C)[C@@]3(Cl)[C@@H](O)C[C@]2(C)[C@@]1(O)C(=O)CO	PfHsp40 rescue 36.3
Cc1ccc(C=NNc2ccc([N+](=O)[O-])cn2)cc1	PfHsp40 rescue 36.3 (no result: Mtb BioA inh)
C[C@@H]1CN([C@@H](C)CO)C(=O)c2cc(NC(=O)c3ccccc3)ccc2O[C@@H](C)CCCCO[C@H]1CN(C)Cc1ccncc1	none (no result: PfHsp40 rescue, PrP UTR inh, FadD28 FP inh)
Cc1ccc2c(c1)sc(=NC(=O)C1CC1)n2C	none
O=C(Nc1ccccc1)[C@@H]1[C@@H](CO)[C@@H]2Cn3c(cccc3=O)[C@H]1N2C(=O)c1ccccc1	none (no result: PfHsp40 rescue, PrP UTR inh, FadD28 FP inh)
O=C(NCCc1ccccn1)c1ccc(NS(=O)(=O)c2ccc(F)cc2)cc1	none
CC(=O)Nc1cccc(NC(=O)CSc2ccc(-c3ccccn3)nn2)c1	PfHsp40 rescue 438.4 (no result: Mtb BioA inh)
CC(=O)c1ccc(NC(=O)COC(=O)c2ccccc2N=Nc2ccc(N(C)C)cc2)cc1	none
NS(=O)(=O)c1ccc(Nc2nc(-c3ccc(O)cc3)cs2)cc1	FadD28 FP inh 10 (no result: TcdB inh)
O=C(Nc1ccc2c(c1)[C@@H]1C[C@@H](CC(=O)N3CCCCC3)O[C@@H](CO)[C@@H]1O2)c1ccc2c(c1)OCO2	none (no result: PfHsp40 rescue, PrP UTR inh, FadD28 FP inh)
C/C(=N\NC(=S)NC1CCCCC1)c1c(F)cccc1F	PfHsp40 rescue 45
COc1ccc2c3c([nH]c2c1)[C@@H](CO)N(C(=O)Nc1ccc(F)cc1)CC31CCN(CC2CC2)CC1	none (no result: PfHsp40 rescue, PrP UTR inh, Mtb BioA inh, FadD28 FP inh)
NC1=NC[C@H](Cc2ccc(O)cc2)N1CCc1cccc(F)c1	PfHsp40 rescue inconclusive
CCN(C(=O)CSc1nncn1-c1ccccc1)c1c(N)n(Cc2ccccc2)c(=O)[nH]c1=O	PfHsp40 rescue 27
O=C(N/N=C/c1ccc[nH]1)c1ccncc1	none
C[C@@H]1CCCCO[C@H](CN(C)Cc2ccc(C(=O)O)cc2)[C@@H](C)CN([C@@H](C)CO)C(=O)c2cc(NS(=O)(=O)c3ccccc3)ccc2O1	none (no result: PfHsp40 rescue, PrP UTR inh, TcdB inh, FadD28 FP inh)
O=C(C[C@@H]1C[C@@H]2c3cc(NS(=O)(=O)c4ccc(F)cc4)ccc3O[C@@H]2[C@H](CO)O1)NCc1cccnc1	none (no result: PfHsp40 rescue, PrP UTR inh, FadD28 FP inh)
CN1CCN(c2ccc(C(CC(N)=O)NC(=O)c3ccccc3)cc2[N+](=O)[O-])CC1 (centres undefined)	PfHsp40 rescue 37.0
FC(F)(F)c1cc(CCN2C(=S)NC[C@@H]2Cc2ccccc2)cc(C(F)(F)F)c1	PfHsp40 rescue 48
CC(C)NC(=O)N1CC[C@@H]2[C@H]1c1cc(-c3ccccc3)ccc1N(C)[C@H]2CO	TcdB inh 14.7 (no result: PfHsp40 rescue, PrP UTR inh, FadD28 FP inh)
COc1ccccc1N1CCN(Cc2ccc(O)c3ncccc23)CC1	none (no result: PrP UTR inh, TcdB inh)
O=C(CSc1cccc2cccnc12)N/N=C/c1ccc(O)cc1	TcdB inh 20 (no result: PrP UTR inh)
CCc1cccc2c(C(=O)CN3C(=O)C(=O)N(C4CCCC4)C3=O)c[nH]c12	FadD28 FP inh 14 (no result: Mtb BioA inh)
c1ccc(-c2csc(Nc3cccnc3)n2)nc1	none (no result: PrP UTR inh, TcdB inh)
COc1ccc(NC(=O)CSc2nnc(-c3cccc(O)c3)o2)cc1	none
COc1ccc(C)cc1NC(=O)COC(=O)c1ccc([N+](=O)[O-])o1	PfHsp40 rescue 76.7 (no result: Mtb BioA inh)
CCCNC(=O)Nc1ccc2c(c1)C(=O)N(C)C[C@H](OC)[C@H](C)CN(C(=O)C1CC1)[C@@H](C)CO2	none (no result: PfHsp40 rescue, PrP UTR inh, FadD28 FP inh)
Cc1noc(C)c1NC(=O)N(C)C[C@H]1Oc2ccc(NC(=O)CCCCCC(=O)Nc3ccccc3N)cc2C(=O)N([C@H](C)CO)C[C@H]1C	none (no result: PfHsp40 rescue, PrP UTR inh, FadD28 FP inh)
Oc1ccc(NC(=S)Nc2ccc(O)cc2)cc1	none (no result: Mtb BioA inh)
CC12CC[C@H]3[C@@H](CCC4(O)C[C@H](O)CCC34/C=N/NC(=O)c3ccccc3Cl)C1(O)CCC2C1=CC(=O)OC1 (some centres undefined)	none (no result: Mtb BioA inh)
COc1cc(/C=C2\SC(=O)N(CC(=O)Nc3cccc(C)c3)C2=O)cc([N+](=O)[O-])c1O	FadD28 FP inh 30.7 (no result: Mtb BioA inh)
Cc1ccc(NC(=O)CN(C)C(=O)c2cccnc2Nc2cccc(C(F)(F)F)c2)cc1	PfHsp40 rescue 567
CC(N)=Nc1ccc([N+](=O)[O-])cc1	none (no result: TcdB inh)
CN1CCN(C(=O)C[C@H]2CC[C@@H]3[C@H](COC[C@H](O)CN3C(=O)Nc3ccc(Cl)cc3)O2)CC1	none (no result: PfHsp40 rescue, PrP UTR inh, FadD28 FP inh)
CCOC(=O)c1ccc(NC(=S)NNC(=O)c2cc(-c3cccnc3)nc3ccccc23)cc1	PfHsp40 rescue 154.4
Cc1cc(N/N=C/c2ccc(O)c(C)c2O)nc(-c2ccccc2O)n1	PfHsp40 rescue 72.6 (no result: TcdB inh)
Oc1ccc(CN2CCCc3ccccc32)c2cccnc12	PfHsp40 rescue 38.2 (no result: Mtb BioA inh, TcdB inh)
Cc1noc(C)c1NC(=O)Nc1ccc2c(c1)C(=O)N([C@H](C)CO)C[C@@H](C)[C@@H](CN(C)Cc1ccncc1)OCCCC[C@@H](C)O2	none (no result: PfHsp40 rescue, PrP UTR inh, FadD28 FP inh)
Cc1cccc(NC(=O)CN2C(=O)N/C(=C\c3ccc(-c4cccc(C(=O)O)c4)o3)C2=O)c1	FadD28 FP inh 42.7 (no result: Mtb BioA inh)
CCn1c(=O)c(C(=O)NNC(=O)c2ccccc2F)c(O)c2ccccc21	none (no result: FadD28 FP inh)
COC(=O)[C@@H]1[C@@H](CO)[C@@H]2Cn3c(ccc(-c4ccccc4OC)c3=O)[C@@H]2N1CC1CCOCC1	none (no result: PfHsp40 rescue, PrP UTR inh, FadD28 FP inh)
COc1cccc(CSc2nnc(-c3ccncc3)n2N)c1	PfHsp40 rescue 44.9 (no result: FadD28 FP inh)
Nc1nc(CCOc2ccc(F)cc2)cs1	TcdB inh 11 (no result: Mtb BioA inh)
CC1CCN(c2nc(-c3ccncc3)nc3ccccc23)CC1	PfHsp40 rescue 281.9 (no result: TcdB inh)
COc1ccc(NC(=O)COC(=O)c2ccc([N+](=O)[O-])o2)cc1Cl	none (no result: Mtb BioA inh)
CCc1nn(C(C)C(=O)N(C)Cc2ccccc2)c(=O)c2cc3occc3n12 (centres undefined)	none
COc1ccc(-c2csc(Nc3ccc(S(=O)(=O)Nc4cc(C)on4)cc3)n2)cc1	FadD28 FP inh 10 (no result: Mtb BioA inh)
COc1cccc(-c2ccc([C@H]3[C@H](CO)N4CCCCN(C(=O)NC(C)C)C[C@@H]34)cc2)c1	none (no result: PfHsp40 rescue, PrP UTR inh, FadD28 FP inh)
CNC(=S)Nc1ccc(C23CC4CC(CC(C4)C2)C3)cc1	PfHsp40 rescue 178.8 (no result: TcdB inh)
CCc1nn(C(C)C(=O)N2CCN(c3ccc(OC)cc3)CC2)c(=O)c2cc3occc3n12 (centres undefined)	PfHsp40 rescue 112

Bioassay records from PubChem BioAssay.
